Measured values published in PubChem BioAssay AID1159580 (chemical genetic matrix, 2015).
“And” between values parts separate entries of the source, which are not always exact repeats. Equal values may be shown once. Among all 5,500 compounds or so, about 2,000 (36%) were called active. Not shown: some 18% with an inconclusive outcome. Rule as the data show it: active = normalized growth mostly below about 0.91 (no sharp cut-off); inconclusive = no clear call, values can overlap the other calls; inactive = mostly above about 0.92. Some of the results follow.

Test: chemical genetic growth profiling, strain panel (AID 1159580);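 also: tested at 20 µM; growth read once vehicle control cultures reached saturation at 30 °C; 1 = growth at the plate median or of vehicle wells; lower values mean less growth of the strain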
Conditions: S. cerevisiae deletion strains, growth OD

Measured: normalized growth

O=C(O)C1CCCNC1 (stereo not given)
inactive: locus YAL013W, strain DEP1, active compounds read low 1 | locus YAL021C, strain ccr4, active compounds read low 1.01 | locus YAL026C, strain drs2, active compounds read low 1.02 | locus YAL030W, strain snc1, active compounds read low 1.02 | locus YAL040C, strain CLN3, active compounds read low 1 | locus YBL061C, strain skt5, active compounds read low 1.02 | locus YBR009C, strain hhf1, active compounds read low 1.01 | locus YBR021W, strain FUR4, active compounds read low 0.999 | locus YBR023C, strain chs3, active compounds read low 1.01 | locus YBR171W, strain sec66, active compounds read low 1.03 | locus YBR229C, strain ROT2, active compounds read low 1.01 | locus YBR231C, strain swc5, active compounds read low 1.01 | locus YBR279W, strain paf1, active compounds read low 1.01 | locus YCL011C, strain gbp2, active compounds read low 1.01 | locus YCL016C, strain dcc1, active compounds read low 1.01 | locus YCL029C, strain bik1, active compounds read low 1.04 | locus YCL061C, strain MRC1 (second series), active compounds read low 1 | locus YCL061C, strain MRC1, active compounds read low 1.02 | locus YCL069W, strain vba3, active compounds read low 1.02 | locus YCR088W, strain abp1, active compounds read low 1.02 | locus YDL005C, strain med2, active compounds read low 1.02 | locus YDL035C, strain GPR1, active compounds read low 1.01 | locus YDL040C, strain nat1, active compounds read low 1.02 | locus YDL074C, strain BRE1, active compounds read low 1.03 | locus YDL101C, strain DUN1, active compounds read low 1.01 | locus YDL134C, strain PPH21, active compounds read low 1.01 | locus YDL185W, strain tfp1, active compounds read low 1.01 | locus YDL192W, strain arf1, active compounds read low 1.03 | locus YDR001C, strain nth1, active compounds read low 1.02 | locus YDR069C, strain doa4, active compounds read low 1.02 | locus YDR101C, strain arx1, active compounds read low 1.02 | locus YDR137W, strain rgp1, active compounds read low 1.02 | locus YDR150W, strain NUM1, active compounds read low 1.01 | locus YDR159W, strain sac3, active compounds read low 1.02 | locus YDR162C, strain NBP2, active compounds read low 1.01 | locus YDR195W, strain ref2 0.991 | locus YDR297W, strain sur2, active compounds read low 1.02 | locus YDR318W, strain mcm21, active compounds read low 1.03 | locus YDR334W, strain swr1, active compounds read low 1.02 | locus YDR335W, strain msn5, active compounds read low 1.02 | locus YDR388W, active compounds read low 1.02 | locus YDR392W, strain spt3, active compounds read low 1.03 | locus YDR502C, strain sam2, active compounds read low 1.01 | locus YEL003W, strain gim4, active compounds read low 1.03 | locus YEL037C, strain rad23, active compounds read low 1.02 | locus YEL061C, strain CIN8 (second series), active compounds read low 1.02 | locus YEL061C, strain CIN8, active compounds read low 1.01 | locus YER002W, strain NOP16, active compounds read low 1.02 | locus YER015W, strain faa2, active compounds read low 1.02 | locus YER016W, strain bim1, active compounds read low 1.01 | locus YER110C, active compounds read low 1.02 | locus YER111C, strain swi4, active compounds read low 1.02 | locus YER155C, strain BEM2 (second series), active compounds read low 1.02 | locus YER155C, strain BEM2, active compounds read low 1 | locus YER167W, strain BCK2, active compounds read low 1.02 | locus YFR010W, strain ubp6, active compounds read low 1.02 | locus YGL078C, strain dbp3, active compounds read low 1.02 | locus YGL086W, strain mad1, active compounds read low 0.999 | locus YGL167C, strain pmr1, active compounds read low 1.01 | locus YGL173C, strain kem1, active compounds read low 1.02 | locus YGL227W, strain vid30, active compounds read low 1.02 | locus YGL240W, strain doc1, active compounds read low 1.02 | locus YGL248W, strain PDE1, active compounds read low 1.01 | locus YGL253W, strain hxk2, active compounds read low 1.02 | locus YGR078C, strain PAC10, active compounds read low 1.02 and 1.01 | locus YGR135W, strain pre9, active compounds read low 1.03 | locus YGR229C, strain SMI1, active compounds read low 0.999 | locus YGR252W, strain gcn5, active compounds read low 1.01 | locus YHR013C, strain ard1, active compounds read low 1.04 | locus YHR027C, strain rpn1, active compounds read low 1.01 | locus YHR030C, strain SLT2, active compounds read low 1 and 0.996 | locus YHR079C, strain IRE1 (second series), active compounds read low 1.02 | locus YHR079C, strain IRE1, active compounds read low 1.01 | locus YHR094C, strain hxt1, active compounds read low 1.02 | locus YHR129C, strain ARP1, active compounds read low 1.01 | locus YHR142W, strain chs7, active compounds read low 1.01 | locus YHR200W, strain rpn10, active compounds read low 1.01 | locus YIL066C, strain RNR3, active compounds read low 1.01 | locus YIL073C, strain SPO22, active compounds read low 1.1 | locus YIL125W, strain kgd1, active compounds read low 1.02 | locus YIR030C, strain dcg1, active compounds read low 1.03 | locus YJL092W, strain hpr5, active compounds read low 1.02 | locus YJL095W, strain BCK1 (second series), active compounds read low 1.02 | locus YJL095W, strain BCK1, active compounds read low 1.04 and 1 | locus YJL115W, strain asf1, active compounds read low 1.01 | locus YJL129C, strain trk1, active compounds read low 1.04 | locus YJL134W, strain LCB3, active compounds read low 1.01 | locus YJL154C, strain vps35, active compounds read low 1.03 | locus YJL164C, strain tpk1, active compounds read low 1.01 | locus YJL166W, strain qcr8, active compounds read low 1.01 | locus YJL168C, strain set2, active compounds read low 1.02 | locus YJL187C, strain SWE1 (second series), active compounds read low 1.02 | locus YJL187C, strain SWE1, active compounds read low 1.01 | locus YJR043C, strain POL32, active compounds read low 1.01 | locus YJR066W, strain TOR1, active compounds read low 0.923
